Screening results deposited in PubChem BioAssay by National Center for Advancing Translational Sciences (NCATS).
Only some compounds are listed: those with a hit (about 11% of all), similar ones and a draw of the others.
ALDH1A1 inh: ALDH1A1 (human) enzyme inhibition. Purified ALDH1A1, NADH fluorescence, propionaldehyde substrate. Potency, µM (series often up to 75.3 µM), inactives show at the top dose activity, negative = inhibition, hits mostly inhibitors. 220,000 compounds, 7.3% hits. AID 1030;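 further: potency means the concentration at half of the fitted maximal effect; plate controls were no enzyme wells and a reference inhibitor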
PNC inhibitor: blocks assembly of the perinucleolar compartment. PC3M PTB-GFP, PNC prevalence imaging, 16 h; hits give low values. activity change (PNC), negative = inhibition, % at 10 µM. 140,000 compounds, 3.1% hits. AID 2417;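 active means readout at or below -70, meaning at least 70% loss of cells showing the perinucleolar compartment, a nuclear body marking cancer cells; inconclusive means readout between -30 and a set limit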;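 further: plate controls were DMSO wells for no effect and camptothecin positive control wells for full effect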
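PC3M cells stably expressing PTB-GFP, 750–1000 cells/well, treated 16 h at 37 °C with compound (23 nl of library stock), in duplicate. After paraformaldehyde fixation and Hoechst stain, imaged at 20x; PNC prevalence scored by image analysis.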
HPGD inh: blocks human HPGD enzyme activity | P15428 | purified HPGD, NADH fluorescence kinetic, PGE2 substrate | Potency, µM, without a hit: top-dose activity change, negative = inhibition, usual class: inhibitors | 150,000 compounds, 4.3% hits | AID 894; further: potency means the concentration at half of the fitted maximal effect
Target sequence (P15428 whole entry, looked up): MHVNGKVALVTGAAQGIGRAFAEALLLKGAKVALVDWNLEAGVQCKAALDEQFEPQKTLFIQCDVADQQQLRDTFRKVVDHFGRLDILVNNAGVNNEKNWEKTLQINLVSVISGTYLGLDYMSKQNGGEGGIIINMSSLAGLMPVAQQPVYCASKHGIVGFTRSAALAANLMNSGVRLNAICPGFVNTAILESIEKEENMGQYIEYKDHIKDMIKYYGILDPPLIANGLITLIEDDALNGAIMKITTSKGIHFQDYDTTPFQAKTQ
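NADH formation kinetics: reaction with 30 uM PGE2 and 1 mM NAD+ (final), 20 nM enzyme, Tris-HCl pH 8 with Tween 20, after 15 min compound preincubation at room temperature. Fluorescence change, last versus first of five reads.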
* hit, by the source's call; u = inconclusive; x = not tested or not shown; [ ] = another dose, or the depositor's remark. Unless noted, the call rests on the fitted dose curve; in most records, active means well fitted inhibition curve with a large enough effect (not every such curve was filed as active); inconclusive means small, poorly fitted or top-dose-only effect, or another doubt; inactive means no such curve, though single readings can be large or run the other way. Unless noted, on the % scale 0 is the no-effect control and ±100 the full control effect.

SMILES	ALDH1A1 inh	PNC inhibitor	HPGD inh
Cc1ccc2c(c1)sc[n+]2Cc1ccccc1	u	6	20µM*
CCOC(=O)N/N=C/c1c(C)nn(-c2ccccc2Cl)c1Cl	-1%	-9	u
Cc1cc(C)c(C(=O)/C=C/c2ccco2)c(=O)[nH]1	11µM*	x	x
Cn1cccc1Cc1nnc(SCC(N)=O)n1CCc1ccccc1	-3%	-3	5%
CSc1nc(Sc2ccccc2Cl)c2ccccc2n1	-5%	u	-14%
COC(=O)N1C2CC3(C)C=C(C)OC1(C)C3c1ccccc12 (centres undefined)	2%[13.5 µM]	x	-8%
Cn1c(=O)cc(SCC(=O)N2CCCC2)c2ccc(Cl)cc21	u	76	14µM*
Cc1oc(-c2cc3c(cc2Cl)OCO3)nc1CN1CCCC1c1ccc(F)cc1 (centres undefined)	-8%	x	x
O=C(COc1cccnc1[N+](=O)[O-])NCCc1ccccc1	-8%	x	x
COC(=O)c1ccc(NC(=S)NNC(=O)CC(C)C)cc1	0%	42	28µM*
COCCNCC(=O)NCC12CC3CC(CC(C3)C1)C2	28µM*	-22	-6%
c1ccc(-c2ccccc2OCCCN2CCCC2)cc1	u	-107*	-6%
CCN(/C=N/S(=O)(=O)c1ccc(Cl)cc1)CC	9%	x	x
CCc1nnc(N2C(=O)c3ccc(Oc4ccc([N+](=O)[O-])cc4)cc3C2=O)s1	3%	-17	-15%
CCCCN1C(=O)CC(C(=O)O)C1c1ccc(OC)cc1 (centres undefined)	-5%	5	-2%
Nc1ccc(N=Nc2ccccc2)c(N)c1	u	x	-12%
CCOC(=O)CSc1ncnc2c(C(=O)OCC)c3n(c12)CCC3	-4%	4	-6%
C=CCc1cccc(C2NC(C(=O)O)CCC2C)c1 (centres undefined)	5%[13.5 µM]	x	x
CC(=O)c1cn(Cc2ccccc2)c(=O)[nH]c1=O	10%	x	x
COc1ccc2nc(SCC(=O)Nc3ccccc3)[nH]c2c1	-76%	-107*	-26%
O=C(Nc1cccc(C(F)(F)F)c1)c1ccc2nc(-c3ccco3)c(-c3ccco3)nc2c1	0.4µM*	19	u
Cc1cc(C(=O)Nn2c(C3CCCCC3)nc3ccccc3c2=O)ccc1[N+](=O)[O-]	22µM*	4	-5%
CCOC(=O)c1ccc(-c2ccc(CO)o2)cc1	u	56	u
S=c1[nH]c2ccccc2s1	11µM*	x	25µM*
C#CCCOC(=O)N1C2=NC(C(=O)OC)=C(C(=O)OC)[C@@H]3N(CC=C)c4ccccc4[C@]23C[C@H]1C(=O)OC	4%[13.5 µM]	x	-1%
SMILES	ALDH1A1 inh	PNC inhibitor	HPGD inh
COc1cccc(NC(=O)Cc2ccccc2)c1	-5%	48	-14%
O=C(NCCCc1ccccc1)c1ccccc1O	u	13	u
COc1ccc(C(=O)Nn2cc3c(c2-c2ccccc2)c(=O)n(C)c(=O)n3C)cc1	u	5	1%
O=c1c2ccccc2nc(COc2ccccc2)n1/N=C/c1cn[nH]c1-c1ccccc1	5%	14	-5%
NC1(C(=O)O)CCc2cc(P(=O)(O)O)ccc21 (centres undefined)	-4%	x	x
COc1ccc(CNC(=O)C/C(C)=N/NC(=O)c2cnccn2)cc1	-2%	x	x
COc1ccc(/C(O)=C2\C(=O)C(=O)N(CC3CCCO3)C2c2cc(OC)ccc2OC)cc1 (centres undefined)	u	9	-18%
O=c1c(-c2ccc(Cl)cc2)nc2cnc(N3CCOCC3)nc2n1C1CC1	11%	x	-8%
O=C(CC(=O)NC1CCCCC1)N/N=C/c1cccc2ccccc12	u	-86*	u
COc1ccc(S(=O)(=O)NCCOc2ccccc2)cc1-n1cnnn1	8.9µM*	x	x
O=[N+]([O-])c1ccc2c(c1)S(=O)c1ccccc1-2 (centres undefined)	7%[13.5 µM]	x	-7%
Cc1cc2oc(=O)cc(CN3CCCc4ccccc43)c2cc1C	25µM*	-1	-18%
CCCN(CCC)CC(O)CN(c1ccccc1)S(=O)(=O)c1ccc(C)cc1 (centres undefined)	15%	u	-5%
S=C(NCCc1ccccc1)N1CCN(C23CC4CC(CC(C4)C2)C3)CC1	-8%	x	x
CC1(C)CC(CC(=O)Nc2ccc([N+](=O)[O-])cc2)C(=O)O1 (centres undefined)	-7%	9	-5%
O=C(NN=C1CCCCCCC1)c1ccc2ccccc2n1	1.6µM*	x	x
